High-throughput results: PubChem, several laboratories
ANO1 block – mouse TMEM16A channel inhibition, primary screen | Q8BHY3 | HEK293 TMEM16A/YFP iodide influx fluorescence, ionomycin | normalized B-score (activity score, 25-100; higher = stronger inhibition) at 10 µM | actives 1.2% (n = 310,000);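 active = ratio plate-corrected score three or more library SD toward inhibition, starting fluorescence score within five deviations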;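 note: score derived from kinetic fluorescence span divided by baseline fluorescence per well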
GRK2 inh – human GRK2 inhibition via aptamer displacement; inhibition of aptamer binding, % at 10 µM; P25098; AID 488847; actives 0.59% (n = 330,000); bead flow cytometry, FAM-aptamer displacement from GRK2;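 active = inhibition of aptamer binding above 40%, roughly 3 SD of noise, on plates passing a quality check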;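 note: median bead fluorescence of bound FAM aptamer so fluorescent compounds give negative values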
TLR9-MyD88 block – inhibitors of human TLR9-MyD88 binding; Q9NR96+Q99836; AID 504734; inhibition, % at 4.98 µM; actives 0.21% (n = 340,000); CHO BLA complementation TLR9-MyD88, CCF4 FRET ratio;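 active = inhibition above the mean over all tested compounds plus 3 SD, cut at about 21% in these data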;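 note: 0% = DMSO only wells and 100% = clavulanate BLA inhibitor control wells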
NOD2-RIPK2 inh – inhibitors of human NOD2-RIPK2 interaction. CHO BLA complementation NOD2-RIPK2, CCF4 ratio. O43353. actives 0.38% (n = 360,000). inhibition, % at 4.98 µM. AID 624267; in the data active = inhibition above about 21%;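 note: 0% = vehicle only and 100% = reference blocker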
TLR4-MyD88 BLA – inhibitors of human TLR4-MyD88 binding | O00206+Q99836 | HeLa CL3-4 TLR4/MyD88 BLA complementation, FRET ratio | inhibition, % at 8.4 µM | actives 0.18% (n = 200,000) | AID 861; in the data active = inhibition above about 25%;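 note: 0% = vehicle and 100% = reference inhibitor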
TMEM16A act – activators or potentiators of mouse TMEM16A chloride channel | HEK293 TMEM16A/YFP-H148Q/I152L, iodide quench fluorescence; active compounds read low | Q8BHY3 | actives 0.3% (n = 340,000) | B-score at 10 µM;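 active = fluorescence-ratio B-score plate-corrected deviation score at least 3 library SD below zero, with starting fluorescence score within 5 deviations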;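 note: channel opened by trigger with iodide after compound preincubation; score built on the fluorescence ratio of max minus min over baseline; more negative score means more quench and so TMEM16A activation or potentiation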
TMEM16A reconf – reconfirmed blocker of mouse TMEM16A calcium-activated chloride channel | AID 652189 | shares compounds with ANO1 block | HEK293 TMEM16A/YFP-H148Q, iodide quench fluorescence; ionomycin added to raise cell calcium | inhibition, % at 10 µM | actives 39% (n = 2,300);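 active = mean duplicate percent inhibition, scaled so buffer wells are 0 and the reference blocker 100, over three buffer SD above buffer mean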
TMEM16A Ca cntr – counter-screen for TMEM16A inhibitors: effect on calcium mobilization. shares compounds with ANO1 block. actives 2% (n = 2,300). calcium response (% of ionomycin), % at 10 µM. TMEM16A/YFP HEK293, Fluo4 calcium mobilization;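 active = duplicate-averaged calcium signal over 20% of the ionomycin maximum, relative to buffer baseline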;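 note: each well's signal is peak minus trough fluorescence divided by its pre-addition baseline; 0% = buffer wells and 100% = ionomycin wells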
Parental YFP cnt – parental YFP-HEK293 iodide quench counter-screen activity | shares compounds with ANO1 block | ionomycin | YFP ratio F(max-min)/F0 at 10 µM | 2,300 tested, under 10 active;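 active = yellow fluorescent protein signal ratio exceeding the buffer control mean by over 5 SD of those controls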;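 note: ratio is mean of duplicate wells from kinetic YFP trace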
ClC-1 inh – selectivity of TMEM16A inhibitors: inhibition of rat ClC-1 chloride channel. shares compounds with ANO1 block. CHO ClC-1-YFP, iodide influx fluorescence quench; iodide control reads 0, buffer control 100. ratio percent, % at 10 µM. 2,300 tested, under 10 active;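 active = duplicate-mean ratio percent above the mean of iodide-only control wells, which defines zero, plus 5 of their SD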;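 note: higher percent means stronger block of ClC-1 iodide influx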
An asterisk follows results filed as active; i = inactive; / = no result given. Shown are actives, neighbours in structure and some others; about 2.2% of the full set was active somewhere.

SMILES	ANO1 block	GRK2 inh	TLR9-MyD88 block	NOD2-RIPK2 inh	TLR4-MyD88 BLA	TMEM16A act	TMEM16A reconf	TMEM16A Ca cntr	Parental YFP cnt	ClC-1 inh
CCOC1=C2CN(S(=O)(=O)c3ccc(C)cc3)[C@H](c3cccc4ccccc34)C[C@H]2[C@H]2C(=O)N(c3ccccc3)C(=O)[C@H]2C1	/	/	/	0	/	/	/	/	/	/
COc1ccc(C2=NCC(CSc3nnc(-c4ccc5c(c4)OCO5)o3)S2)cc1 (centres undefined)	100*	0	-1	-2	-11	i	i	i	-0.98	-8
CSc1cccc(NC(=O)/C=C/c2ccc(Cl)cc2)c1	100*	3	4	1	-3	i	62%*	i	-1	-8
CC(/C=C/c1ccc(N(C)C)cc1)=N\N=C1\NC(=O)CC(C(=O)Nc2ccccc2)S1 (centres undefined)	i	0	2	-1	-1	i	/	/	/	/
Cn1cccc1/C=C1\SC(=S)N(NC(=O)c2ccccc2O)C1=O	i	0	3	1	/	i	/	/	/	/
Cc1nn(-c2ccccc2)nc1C(=O)Nc1nnc(C(F)(F)F)s1	100*	0	5	-5	/	i	28%*	i	-0.73	-9
CCCCOc1ccc(Cl)cc1CSc1nnc(CC)n1N	25*	0	1	-8	-3	i	i	i	-0.96	11
O=C(CSc1ccc(Cl)cc1)N1CCN(c2ncc(C(F)(F)F)cc2Cl)CC1	100*	0	2	-5	4	i	i	i	-0.93	2
COc1ccc(-c2noc(CN(C(=O)c3cccs3)C(C)C)n2)cc1	100*	3	-9	-1	5	i	i	i	-0.96	1
COc1ccc(-c2noc(CCC(=O)N3CCN(c4cc(C)ccc4C)CC3)n2)cc1	100*	3	1	-6	6	i	i	i	-0.94	-4
Cc1ccc(NC(=S)NCc2cccs2)cc1	i	0	5	-10	-4	i	/	/	/	/
CC(C)c1ccc(NC(=O)CSc2n[nH]c(=O)n2-c2cccnc2)cc1	i	7	-8	5	/	i	/	/	/	/
Cc1ccc(NC(=O)CNc2ccc(Cl)c(Cl)c2)cc1S(=O)(=O)N(C)C	100*	1	-3	-1	-3	i	28%*	i	-0.95	-4
CCOCCCNC(=O)c1ccc(CN2CCc3ccccc3C2)cc1	/	/	8	12	/	/	/	/	/	/
Cc1ccc(SC[C@H](C)CN2CC[C@H](C(C)(C)C)CCC2=O)cc1	100*	0	-3	-4	/	i	38%*	i	-0.89	0
CCOC(=O)c1c(C)c(C(=O)NCc2ccco2)c(C)n1C	i	6	2	-3	9	i	/	/	/	/
COc1ccc(Cl)c2sc(N(CCN(C)C)C(=O)CCS(=O)(=O)c3ccc(C)cc3)nc12	i	0	-7	-9	/	i	/	/	/	/
COc1ccccc1C(=O)NNC(=S)NC(=O)c1cc(OC)c(OC)c(OC)c1	i	0	0	-8	1	i	/	/	/	/
N=c1n(Cc2ccc(Cl)cc2)c2ccccc2n1CC(O)COc1ccccc1 (centres undefined)	25*	1	4	19	19	i	28%*	i	-1	-8
Cc1nn(C(=O)c2ccc3c(c2)OCO3)c(N)c1-c1ccccc1	100*	2	2	11	-6	i	i	i	-1	-2
Cc1ccc(N2CCN(C(=O)C(=O)c3cccc(Br)c3)CC2)cc1	/	/	/	-13	/	/	/	/	/	/
O=C(CNC(=O)Cc1ccccc1)N=Nc1c(O)[nH]c2ccccc12	i	0	-10	-7	/	i	/	/	/	/
COc1cccc(C(=O)NC(C)c2ccc(-c3ccccc3)cc2)c1OC (centres undefined)	25*	0	-17	-7	/	i	24%*	i	-1.1	-10
Cc1cc(Cl)c(S(=O)(=O)N2CCCC2)cc1OCC(=O)NC1CCCCC1	100*	1	1	10	8	i	22%*	i	-0.95	-21
CC(C)Oc1cc(NC(=O)CS(=O)CC(=O)Nc2cccc(C(F)(F)F)c2)c(Cl)cc1Cl (centres undefined)	100*	1	2	-2	-4	i	i	i	-1.1	-6
SMILES	ANO1 block	GRK2 inh	TLR9-MyD88 block	NOD2-RIPK2 inh	TLR4-MyD88 BLA	TMEM16A act	TMEM16A reconf	TMEM16A Ca cntr	Parental YFP cnt	ClC-1 inh
O=CN(c1ccccc1)c1ccc2ccccc2c1	i	0	0	-1	8	i	/	/	/	/
Cc1ccnc(NS(=O)(=O)c2ccc(NC(=O)CCc3ccccc3)cc2)n1	i	2	-5	-4	/	i	/	/	/	/
Cc1ccc(-c2cccc(C3CC=CC4C3C(=O)N(Cc3ccccc3)C4c3ccc4ccccc4c3)c2)cc1 (centres undefined)	i	0	-11	-13	/	i	/	/	/	/
COc1ccc(C(=O)NC(C)CCn2cccn2)cc1OC1CCN(C(C)C)CC1 (centres undefined)	i	0	-9	-6	/	i	/	/	/	/
Cc1ccc(C(=O)Nc2ncc([N+](=O)[O-])s2)cc1	25*	3	-10	-5	/	i	50%*	i	-0.98	-27
CCCC(=O)c1ccc(N2CCN(C(=O)c3ccc(Br)cc3)CC2)c(F)c1	i	0	-4	-3	3	i	/	/	/	/
CCOc1ccc(S(=O)(=O)Nc2cc(Cl)ccc2O)cc1	100*	0	-9	-4	-5	i	36%*	i	-0.9	-19
CC(C)(C)NC(=O)/C(=C/c1ccco1)c1ccccc1	i	0	-3	3	-10	i	/	/	/	/
COc1ccc(/C=C2/SC(=S)N(NS(=O)(=O)c3ccccc3)C2=O)cc1	i	1	2	2	/	i	/	/	/	/
OCc1cn(-c2ccccc2)nc1-c1ccc(-c2nn(-c3ccccc3)cc2CO)cc1	i	1	-11	4	1	i	/	/	/	/
O=S1(=O)CC(N2CCCC2)CN1Cc1ccccc1 (centres undefined)	/	/	/	-2	/	/	/	/	/	/
